Measurements as given in PubChem BioAssay AID1159580 (chemical genetic matrix, 2015).
In all, about 5,500 compounds went through this assay and about 2,000 (36%) were called active. Not shown: some 18% with an inconclusive outcome. Rule as the data show it: active = normalized growth mostly below about 0.91 (no sharp cut-off); inconclusive = no clear call, values can overlap the other calls; inactive = mostly above about 0.92. The list shows a part of the results.

Assay: chemical genetic growth profiling, strain panel (AID 1159580);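 also: tested at 20 µM; growth read once vehicle control cultures reached saturation at 30 °C; 1 = growth at the plate median or of vehicle wells; lower values mean less growth of the strain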
Details: growth OD

Measured: normalized growth

C[C@H](N)[C@H](O)c1ccc(O)c(O)c1
inactive: S. cerevisiae deletion strains, locus YJR066W, strain TOR1, active compounds read low 0.948 | S. cerevisiae deletion strains, locus YJR075W, strain HOC1, active compounds read low 0.993 | S. cerevisiae deletion strains, locus YKL009W, strain mrt4, active compounds read low 0.994 | S. cerevisiae deletion strains, locus YKL068W, active compounds read low 0.986 | S. cerevisiae deletion strains, locus YKL085W, strain MDH1 (second series), active compounds read low 0.983 | S. cerevisiae deletion strains, locus YKL085W, strain MDH1, active compounds read low 0.983 | S. cerevisiae deletion strains, locus YKL160W, strain elf1, active compounds read low 0.981 | S. cerevisiae deletion strains, locus YKR001C, strain vps1, active compounds read low 0.978 | S. cerevisiae deletion strains, locus YKR026C, strain gcn3, active compounds read low 1 | S. cerevisiae deletion strains, locus YKR091W, strain srl3, active compounds read low 0.998 | S. cerevisiae deletion strains, locus YLL001W, strain dnm1, active compounds read low 0.954 | S. cerevisiae deletion strains, locus YLL026W, active compounds read low 1.01 | S. cerevisiae deletion strains, locus YLL041C, strain sdh2, active compounds read low 1.01 | S. cerevisiae deletion strains, locus YLR027C, strain aat2, active compounds read low 1.01 | S. cerevisiae deletion strains, locus YLR039C, strain RIC1, active compounds read low 0.959 | S. cerevisiae deletion strains, locus YLR058C, strain SHM2, active compounds read low 0.993 | S. cerevisiae deletion strains, locus YLR102C, strain apc9, active compounds read low 0.988 | S. cerevisiae deletion strains, locus YLR113W, strain HOG1, active compounds read low 0.967 | S. cerevisiae deletion strains, locus YLR221C, strain rsa3, active compounds read low 0.979 | S. cerevisiae deletion strains, locus YLR258W, strain gsy2, active compounds read low 0.996 | S. cerevisiae deletion strains, locus YLR262C, strain YPT6 (second series), active compounds read low 0.974 | S. cerevisiae deletion strains, locus YLR262C, strain YPT6, active compounds read low 1.04 | S. cerevisiae deletion strains, locus YLR268W, strain sec22, active compounds read low 0.969 | S. cerevisiae deletion strains, locus YLR320W, strain mms22, active compounds read low 1.01 | S. cerevisiae deletion strains, locus YLR330W, strain CHS5, active compounds read low 0.995 | S. cerevisiae deletion strains, locus YLR342W, strain FKS1 (second series), active compounds read low 0.968 | S. cerevisiae deletion strains, locus YLR342W, strain FKS1, active compounds read low 1.01 | S. cerevisiae deletion strains, locus YLR357W, strain rsc2, active compounds read low 0.983 | S. cerevisiae deletion strains, locus YLR370C, strain arc18, active compounds read low 1 | S. cerevisiae deletion strains, locus YLR371W, strain rom2, active compounds read low 0.963 | S. cerevisiae deletion strains, locus YLR384C, strain iki3, active compounds read low 0.998 | S. cerevisiae deletion strains, locus YLR418C, strain cdc73, active compounds read low 0.948 | S. cerevisiae deletion strains, locus YML016C, strain PPZ1, active compounds read low 0.994 | S. cerevisiae deletion strains, locus YML032C, strain rad52, active compounds read low 0.988 | S. cerevisiae deletion strains, locus YML120C, strain ndi1, active compounds read low 0.985 | S. cerevisiae deletion strains, locus YML124C, strain tub3, active compounds read low 0.994 | S. cerevisiae deletion strains, locus YMR058W, strain fet3, active compounds read low 1 | S. cerevisiae deletion strains, locus YMR078C, strain ctf18, active compounds read low 0.973 | S. cerevisiae deletion strains, locus YMR125W, strain sto1, active compounds read low 0.994 | S. cerevisiae deletion strains, locus YMR129W, active compounds read low 1 | S. cerevisiae deletion strains, locus YMR205C, strain PFK2, active compounds read low 0.994 | S. cerevisiae deletion strains, locus YMR223W, strain ubp8, active compounds read low 0.953 | S. cerevisiae deletion strains, locus YMR231W, strain pep5, active compounds read low 0.999 | S. cerevisiae deletion strains, locus YMR263W, strain SAP30, active compounds read low 0.997 | S. cerevisiae deletion strains, locus YMR307W, strain GAS1, active compounds read low 0.95 | S. cerevisiae deletion strains, locus YNL067W, strain RPL9B, active compounds read low 1 | S. cerevisiae deletion strains, locus YNL071W, strain lat1, active compounds read low 1.02 | S. cerevisiae deletion strains, locus YNL183C, strain NPR1, active compounds read low 0.963 | S. cerevisiae deletion strains, locus YNL209W, strain ssb2, active compounds read low 0.991 | S. cerevisiae deletion strains, locus YNL233W, strain BNI4, active compounds read low 0.987 | S. cerevisiae deletion strains, locus YNL248C, strain rpa49, active compounds read low 0.995 | S. cerevisiae deletion strains, locus YNL250W, strain rad50, active compounds read low 0.967 | S. cerevisiae deletion strains, locus YNL271C, strain bni1, active compounds read low 0.964 | S. cerevisiae deletion strains, locus YNL298W, strain CLA4, active compounds read low 0.966 | S. cerevisiae deletion strains, locus YNL307C, strain MCK1, active compounds read low 0.979 | S. cerevisiae deletion strains, locus YNL322C, strain KRE1 (second series), active compounds read low 0.991 | S. cerevisiae deletion strains, locus YNR049C, strain mso1, active compounds read low 1 | S. cerevisiae deletion strains, locus YNR052C, strain pop2, active compounds read low 0.963 | S. cerevisiae deletion strains, locus YOL006C, strain TOP1, active compounds read low 0.878 | S. cerevisiae deletion strains, locus YOL012C, strain htz1 1.03 | S. cerevisiae deletion strains, locus YOL147C, strain pex11, active compounds read low 0.983 | S. cerevisiae deletion strains, locus YOR001W, strain rrp6, active compounds read low 1.02 | S. cerevisiae deletion strains, locus YOR061W, strain CKA2, active compounds read low 0.996 | S. cerevisiae deletion strains, locus YOR069W, strain VPS5, active compounds read low 0.99 | S. cerevisiae deletion strains, locus YOR070C, strain gyp1, active compounds read low 1 | S. cerevisiae deletion strains, locus YOR080W, strain dia2, active compounds read low 1.01 | S. cerevisiae deletion strains, locus YOR083W, strain WHI5, active compounds read low 0.981 | S. cerevisiae deletion strains, locus YOR106W, strain vam3, active compounds read low 0.976 | S. cerevisiae deletion strains, locus YOR136W, strain idh2, active compounds read low 0.991 | S. cerevisiae deletion strains, locus YOR144C, strain elg1, active compounds read low 0.984 | S. cerevisiae deletion strains, locus YOR184W, strain ser1, active compounds read low 0.977 | S. cerevisiae deletion strains, locus YOR231W, strain MKK1, active compounds read low 1.01 | S. cerevisiae deletion strains, locus YOR265W, strain rbl2, active compounds read low 1 | S. cerevisiae deletion strains, locus YOR270C, strain vph1, active compounds read low 1.02 | S. cerevisiae deletion strains, locus YOR290C, strain snf2, active compounds read low 0.958 | S. cerevisiae deletion strains, locus YOR316C, strain cot1, active compounds read low 0.986 | S. cerevisiae deletion strains, locus YPL051W, strain arl3, active compounds read low 0.976 | S. cerevisiae deletion strains, locus YPL078C, strain atp4, active compounds read low 0.989 | S. cerevisiae deletion strains, locus YPL106C, strain sse1, active compounds read low 0.959 | S. cerevisiae deletion strains, locus YPL240C, strain hsp82, active compounds read low 1.01 | S. cerevisiae deletion strains, locus YPL241C, strain CIN2, active compounds read low 1 | S. cerevisiae deletion strains, locus YPL256C, strain CLN2, active compounds read low 0.992 | S. cerevisiae deletion strains, locus YPR119W, strain clb2, active compounds read low 0.982 | S. cerevisiae deletion strains, locus YPR141C, strain kar3, active compounds read low 0.975 | S. cerevisiae deletion strains, locus YPR163C, strain tif3, active compounds read low 0.986 | S. cerevisiae deletion strains, locus YPR167C, strain met16, active compounds read low 0.993 | S. cerevisiae deletion strains, strain wtn01, active compounds read low 0.971 | S. cerevisiae strains, strain wild type, active compounds read low 1.01
